{"source": "PubChem BioAssay (Tox21)", "note": "Calls of active or inactive are those of the source. A call without a number means that no potency is given here. The call rests on the fitted dose curve. Potency means the concentration at half of the fitted maximal effect."}
{"target": "Acetylcholinesterase (Homo sapiens) (UniProt P22303)", "sequence (P22303 whole entry, looked up)": "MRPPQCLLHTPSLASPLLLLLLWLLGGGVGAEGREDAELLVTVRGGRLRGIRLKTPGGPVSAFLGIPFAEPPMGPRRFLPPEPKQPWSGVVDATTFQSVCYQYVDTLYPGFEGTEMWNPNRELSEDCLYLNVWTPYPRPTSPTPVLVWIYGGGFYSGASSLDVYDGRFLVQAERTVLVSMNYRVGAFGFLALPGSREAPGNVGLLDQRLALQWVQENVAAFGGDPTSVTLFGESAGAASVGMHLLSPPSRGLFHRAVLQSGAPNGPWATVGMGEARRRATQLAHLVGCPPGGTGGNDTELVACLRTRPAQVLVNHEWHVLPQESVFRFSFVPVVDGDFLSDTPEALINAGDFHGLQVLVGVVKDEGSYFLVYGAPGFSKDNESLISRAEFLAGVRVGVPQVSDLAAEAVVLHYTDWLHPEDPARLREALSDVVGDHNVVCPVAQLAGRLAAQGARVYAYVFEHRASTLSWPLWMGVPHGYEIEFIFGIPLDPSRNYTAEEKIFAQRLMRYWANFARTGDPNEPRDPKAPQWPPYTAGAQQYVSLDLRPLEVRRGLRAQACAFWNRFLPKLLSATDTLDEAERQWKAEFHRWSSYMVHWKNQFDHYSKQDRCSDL", "assay": "Acetylcholinesterase (AChE) small molecule antagonists: enzyme-based qHTS assay with human liver microsomes (AID 1347399); further: nearly all actives have a fitted effect of over 60% in size", "settings": "Potency: qHTS inhibition; series mostly up to 115 µM", "summary_of_the_method": "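Recombinant human AChE (50 mU/mL in the enzyme mix) and human liver microsomes (0.25 mg/mL final) were preincubated with compound and NADPH (0.25 mg/mL final) for 30 min at 37 C. Acetylthiocholine/DTNB was then added; thiocholine was read colorimetrically after 10 min at room temperature.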"}
{"smiles": "CC(C)CC(C)N", "note": "(centres undefined)", "Potency": "inactive"}
{"smiles": "O=C1C=CC(=O)c2ccccc21", "Potency": "inactive"}
{"smiles": "COC(=O)N(C(=O)N1COC2(C(=O)OC)Cc3cc(Cl)ccc3C2=N1)c1ccc(OC(F)(F)F)cc1", "note": "(centres undefined)", "Potency": "inactive"}
{"smiles": "CC(Cc1ccc(C(C)(C)C)cc1)CN1C[C@@H](C)O[C@@H](C)C1", "note": "(some centres undefined)", "Potency": "inactive"}
{"smiles": "Nc1ccccc1C(=O)OC/C=C/c1ccccc1", "Potency": "inactive"}
{"smiles": "Cc1cccc(OP(=O)(Oc2cccc(C)c2)Oc2cccc(C)c2)c1", "Potency": "inactive"}
{"smiles": "Oc1ccccc1Br", "Potency": "inactive"}
{"smiles": "Cc1cc(Cl)ccc1O[C@H](C)C(=O)O", "Potency": "inactive"}
{"smiles": "[Cl][Sb]([Cl])[Cl]", "Potency": "inactive"}
{"smiles": "N#C/C=C/C#N", "Potency": "inactive"}
{"smiles": "C=CC(=O)N(C)C", "Potency": "inactive"}
{"smiles": "CCCOCC(=Nc1ccc(Cl)cc1C(F)(F)F)n1ccnc1", "Potency": "inactive"}
{"smiles": "CN(CCCC(O)c1cccnc1)N=O", "note": "(centres undefined)", "Potency": "inactive"}
{"smiles": "CC(C)CC(C)Nc1ccc(Nc2ccccc2)cc1", "note": "(centres undefined)", "Potency": "inactive"}
{"smiles": "CC(O)C#N", "note": "(centres undefined)", "Potency": "inactive"}
{"smiles": "c1ccc2cc3c(cc2c1)-c1cccc2cccc-3c12", "Potency": "inactive"}
{"smiles": "N#CNC#N", "Potency": "inactive"}
{"smiles": "ClC1=C(Cl)[C@]2(Cl)[C@@H]3[C@@H]4C[C@@H]([C@H]5O[C@@H]45)[C@@H]3[C@@]1(Cl)C2(Cl)Cl", "Potency": "inactive"}
{"smiles": "CCOP(=S)(OCC)SCS(=O)(=O)CC", "Potency": "12.6 µM (active)"}
{"smiles": "ClC(Cl)=C(c1ccc(Cl)cc1)c1ccc(Cl)cc1", "Potency": "inactive"}
{"smiles": "Clc1ccc(CCC(Cn2ccnc2)Sc2c(Cl)cccc2Cl)cc1", "note": "(centres undefined)", "Potency": "inactive"}
{"smiles": "Nc1ccc(Sc2ccc(N)cc2)cc1", "Potency": "inactive"}
{"smiles": "O=C(O)C1C2CCC(O2)C1C(=O)O", "note": "(centres undefined)", "Potency": "inactive"}
{"smiles": "c1cc[c]([Sb]([c]2ccccc2)[c]2ccccc2)cc1", "Potency": "inactive"}
